# Measured values from PubChem BioAssay (NCATS).
# Inconclusive results are not listed. Where a call stands in place of a potency, no number is given. The source made the active and inactive calls. Unless noted, calls come from the whole dose curve; as a rule, active = well fitted curve in the direction sought with a large enough effect; inconclusive = small, poorly fitted or top-dose-only effect, or another doubt; inactive = no such curve, though single readings can be large; an effect the other way counts as inactive or inconclusive.
# Columns and labels:
# [1] = target: Luciferin 4-monooxygenase (Photinus pyralis) (UniProt P08659); assay: Biochemical firefly luciferase enzyme assay for NPC (AID 624030);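 note: purified P. pyralis luciferase at 10 nM with luciferin and ATP substrate; nearly all actives have a fitted effect of over 70% in size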; details: purified P. pyralis luciferase, luminescence, 5 min; series mostly up to 58.6 µM
# Chain of Luciferin 4-monooxygenase (Photinus pyralis) (P08659 whole entry, looked up): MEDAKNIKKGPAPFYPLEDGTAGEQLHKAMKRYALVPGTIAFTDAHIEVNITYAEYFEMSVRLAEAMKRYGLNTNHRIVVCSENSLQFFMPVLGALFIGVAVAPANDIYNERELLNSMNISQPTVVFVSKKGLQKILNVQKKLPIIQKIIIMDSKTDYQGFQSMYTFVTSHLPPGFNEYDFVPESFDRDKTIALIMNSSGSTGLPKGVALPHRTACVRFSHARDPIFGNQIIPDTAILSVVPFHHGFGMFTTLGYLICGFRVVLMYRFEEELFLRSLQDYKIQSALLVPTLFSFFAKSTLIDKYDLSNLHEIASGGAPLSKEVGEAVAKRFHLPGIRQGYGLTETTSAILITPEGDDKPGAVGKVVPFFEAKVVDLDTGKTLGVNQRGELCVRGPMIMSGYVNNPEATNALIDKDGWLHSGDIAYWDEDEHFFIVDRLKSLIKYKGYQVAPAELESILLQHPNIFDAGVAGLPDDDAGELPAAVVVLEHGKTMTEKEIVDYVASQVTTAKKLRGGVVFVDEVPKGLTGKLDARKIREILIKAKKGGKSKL
# Outline: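 Direct inhibition of firefly luciferase enzyme (10 nM final, 50 mM Tris Acetate) assessed by luminescence within 5 minutes. Percent activity scaled between DMSO and PTC124 positive control, with concentration-effect curves classified by fit quality and response.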
# [2] = S16 Schwann cell viability assay (CellTiter-Glo assay) (AID 624031); details: S16 rat Schwann cells viability, 24 h; series mostly up to 57.5 µM; note: nearly all actives have a fitted effect of over 70% in size; note: potency is the fitted concentration of half-maximal effect
# Outline: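 Following overnight culture in 10% FBS DMEM, parental S16 rat Schwann cells are dosed for 24 h at 37 °C. Viability is read as CellTiter-Glo luminescence and expressed as % activity relative to DMSO (0%) and no-cell wells.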
# [3] = target: Glutaminase kidney isoform, mitochondrial (Homo sapiens) (UniProt O94925); assay: qHTS for Inhibitors of Glutaminase (GLS): LOPAC Validation (AID 624146); details: glutaminase enzyme activity inhibition; series mostly up to 46.1 µM;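 note: glutamate product detected by oxidase and peroxidase coupled Amplex red fluorescence gain; nearly all actives have a fitted effect of over 60% in size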
# Chain of Glutaminase kidney isoform, mitochondrial (Homo sapiens) (O94925 whole entry, looked up, canonical isoform): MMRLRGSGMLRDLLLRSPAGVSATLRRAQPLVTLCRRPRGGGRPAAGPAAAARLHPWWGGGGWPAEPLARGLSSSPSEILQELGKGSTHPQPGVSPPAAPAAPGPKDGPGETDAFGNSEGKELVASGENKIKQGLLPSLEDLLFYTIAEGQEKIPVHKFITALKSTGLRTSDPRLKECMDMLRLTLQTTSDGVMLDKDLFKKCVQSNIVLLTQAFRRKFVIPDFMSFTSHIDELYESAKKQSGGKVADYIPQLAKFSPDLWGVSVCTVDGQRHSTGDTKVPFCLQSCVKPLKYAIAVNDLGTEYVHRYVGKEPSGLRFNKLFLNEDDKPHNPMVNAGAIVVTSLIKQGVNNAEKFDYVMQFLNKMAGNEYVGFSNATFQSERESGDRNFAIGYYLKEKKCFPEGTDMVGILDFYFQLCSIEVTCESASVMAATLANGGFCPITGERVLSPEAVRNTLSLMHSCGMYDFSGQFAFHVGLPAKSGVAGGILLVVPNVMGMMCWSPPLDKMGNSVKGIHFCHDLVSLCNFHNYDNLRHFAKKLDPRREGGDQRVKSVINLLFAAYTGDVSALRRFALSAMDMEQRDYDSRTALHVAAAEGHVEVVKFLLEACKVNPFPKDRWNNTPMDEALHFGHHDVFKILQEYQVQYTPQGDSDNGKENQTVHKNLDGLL
# Outline: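 Human kidney-isoform GLS in 45 mM KH2PO4 pH 8.2, 0.02% Tween-20, with compound, started with 1mM L-Glutamine (added stock). Glutamate oxidase/HRP/Amplex red coupled fluorescence read at start and after 30 min at RT.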
# [4] = S16 Schwann cell PMP22 intronic element firefly luciferase assay (AID 624032); details: S16 rat Schwann cells, PMP22 element FLuc, 24 h; series mostly up to 57.5 µM; note: nearly all actives have a fitted effect of over 30% in size; note: potency is the fitted concentration of half-maximal effect
# Outline: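 Luciferase reporter of PMP22 intronic-element expression in stably transfected S16 rat Schwann cells, read by ONE-Glo luminescence after 24 h compound exposure at 37 C. Activity scaled between DMSO (0%) and positive-control PTC124; concentration-effect curves quality-classified.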
# [5] = S16 Schwann cell PMP22 intronic element beta-lactamase assay (AID 624044; calls by dose curve; note: nearly all actives have a fitted effect of over 15% in size); details: S16 rat Schwann cells, PMP22 element beta-lactamase FRET, 24 h; series mostly up to 38.3 µM
# Outline: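 Rat S16 Schwann cells with beta-Lac driven by a PMP22 intronic element, compound-treated 24 h at 37 °C. LiveBLAzer FRET B/G read: 460 nm normalized to potassium clavulanate vs DMSO; 535 nm FRET as viability; concentration-effect curves classified.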
structure (smiles),measurement,setting,value
CC(C)(C)C(=O)OCOP(=O)(COCCn1cnc2c(N)ncnc21)OCOC(=O)C(C)(C)C,Potency,[1],inactive
same,Potency,[2],inactive
CCN(CC)CCn1c(=O)c(Cc2ccc(OC)cc2)nc2ccccc21,Potency,[1],inactive
same,outcome,[3],inactive
Cc1cccc(Nc2ccncc2S(=O)(=O)NC(=O)NC(C)C)c1,Potency,[1],inactive
same,Potency,[2],inactive
same,Potency,[4],inactive
CC1=CC(=O)c2ccccc2C1=O,Potency,[1],inactive
same,Potency,[2],14.4 µM (active)
same,Potency,[4],22.8 µM (active)
same,Potency,[5],inactive
Cc1cccc(N(C)C(=S)Oc2ccc3ccccc3c2)c1,Potency,[1],inactive
same,Potency,[2],inactive
same,Potency,[4],inactive
COc1cc([C@@H]2c3cc4c(cc3[C@H](O)[C@H]3COC(=O)[C@H]23)OCO4)cc(OC)c1OC,Potency,[1],inactive
same,Potency,[2],inactive
NC1(c2ccc(-c3nc4ccn5c(=O)[nH]nc5c4cc3-c3ccccc3)cc2)CCC1,Potency,[1],inactive
COCCCOc1cc(C[C@@H](C[C@H](N)[C@@H](O)C[C@H](C(=O)NCC(C)(C)C(N)=O)C(C)C)C(C)C)ccc1OC,Potency,[1],inactive
COc1ccc(C(=O)CC(=O)c2ccc(C(C)(C)C)cc2)cc1,Potency,[1],inactive
same,Potency,[2],inactive
same,Potency,[4],inactive
same,Potency,[5],inactive
CCCOc1ccc(C(=O)OCCN(CC)CC)cc1N,Potency,[1],inactive
Cc1ccc(S(=O)(=O)N[C@@H](Cc2ccccc2)C(=O)CCl)cc1,outcome,[3],inactive
CCCCCCNC(=O)n1cc(F)c(=O)[nH]c1=O,Potency,[1],inactive
same,Potency,[2],inactive
same,Potency,[4],inactive
NCCCC(O)(P(=O)(O)O)P(=O)(O)O,Potency,[1],inactive
same,Potency,[2],inactive
same,Potency,[4],inactive
same,Potency,[5],inactive
COc1cc2c(Nc3ccc(Br)cc3F)ncnc2cc1OCC1CCN(C)CC1,Potency,[1],inactive
same,Potency,[2],20.3 µM (active)
same,Potency,[4],9.07 µM (active)
